Measurements reported in ChEMBL document CHEMBL4513216, “Probing the Open Global Health Chemical Diversity Library for Multistage-Active Starting Points for Next-Generation Antimalarials” (ACS Infect Dis, 2020).
In all, about 68,000 compounds went through this assay and about 2,700 (4%) showed an effect of 50% or more. Only a selection was taken, and strong results are over-represented in it overall.

Each molecule was assayed on Plasmodium berghei (assay: Screen against P. berghei liver stage (PbLuc), transformed with Luciferase, at 2uM). Conditions: tested at 2 uM.
Format: functional, HepG2
With CC(Nc1cccc2c1OCCO2)C(=O)Nc1cccc(C#N)c1 (centres undefined) the INHIBITION was 17.64%.
Work on CCN(CC)CCn1ccnc1-c1cccc(C#N)c1 yielded an INHIBITION of 15.2%.
CCc1nc(C2CCCN2C(=O)CCn2cncn2)no1 (centres undefined) showed an INHIBITION of 7.54%.
CN1Cc2c(C(=O)NC3CCCCC3)ncn2-c2ccccc2S1(=O)=O gave an INHIBITION of -2.38%.
NS(=O)(=O)N1CCC(C(=O)Nc2cccc(OC(F)F)c2)CC1 was tested, and the INHIBITION was 50.98%.
O=C(NCc1cccnc1N1CCCCC1)c1cccs1 gave an INHIBITION of -27.83%.
Molecule COc1c(C2CCCN2Cc2nc(C3CC3)no2)c(C)nn1C (centres undefined) has an INHIBITION of -13.46%.
Cc1cccc(N2CC3(COCCN(c4ccncn4)C3)OCC2=O)c1 (centres undefined) gave an INHIBITION of 7.33%.
Work on Fc1ccc(CCC2CCCN(Cc3c[nH]cn3)C2)c(F)c1 (centres undefined) yielded an INHIBITION of -20.35%.
Cc1nn(C)cc1C1=NS(=O)(=O)N(C)C(C(=O)Nc2ccc(Br)cc2)=C1 gave an INHIBITION of 22.84%.
Cc1nc2ccccc2n1CCNCc1cccc(C#N)c1 gave an INHIBITION of -5.59%.
Work on CC(C)c1ncncc1C(=O)N1CCCN(Cc2cccs2)CC1 yielded an INHIBITION of 8.37%.
Cc1cnc(CN2CCCC2c2noc(C(C)C)n2)cn1 (centres undefined) gave an INHIBITION of 13.86%.
In the case of O=C1NCCN1C1CCN(Cc2nc(-c3ccccc3)no2)CC1, the INHIBITION is reported as 64.16%.
In the case of Cc1cnn(CC2CCCN2C(=O)c2cc3ccccc3[nH]2)c1 (centres undefined), the INHIBITION is reported as -20.11%.
Cc1nc2ccccc2n1CCNCc1cccc(O)c1 gave an INHIBITION of 54.47%.
With CCN(C)S(=O)(=O)N1CCC(C(O)c2ccc(F)cc2)CC1 (centres undefined) the INHIBITION was 52.98%.
In the case of CC(OCC(F)(F)F)C(=O)NCCN(C)C (centres undefined), the INHIBITION is reported as -6.73%.
O=C(CN1C(=O)CCC1=O)N1CCC(CSCc2ccco2)CC1 was tested, and the INHIBITION was 44.23%.
Cc1nn(C)c(Cl)c1C1CCCN1Cc1nc(C2CC2)no1 (centres undefined) was tested, and the INHIBITION was 51.94%.
CS(=O)(=O)NCC(Cc1cccc(F)c1)N1CCNC1=O (centres undefined) showed an INHIBITION of 22.27%.
With Cc1ccc(OC2(C(=O)NC(C)Cc3ccsc3)CCNCC2)cc1 (centres undefined) the INHIBITION was 26.35%.
CN1C(=O)CC(C(=O)O)C12CCN(c1ccc3cccc(Cl)c3n1)CC2 (centres undefined) showed an INHIBITION of -1.78%.
For O=C([C@H]1COC[C@H]2CN(c3ccncn3)C[C@H]21)N1CCCC1, the INHIBITION was 53.55%.
Molecule CC(C)c1ncncc1C(=O)N1CCN(Cc2cccnc2)CC1 has an INHIBITION of 33.61%.
With Cc1nc(CN(C)CC2CCCN(CCc3ccc(Cl)cc3)C2)no1 (centres undefined) the INHIBITION was -7.76%.
CCc1nc(C2CCCN2Cc2nc3ccccc3o2)no1 (centres undefined) showed an INHIBITION of -32.11%.
For Cc1ccc(CC(=O)Nc2cc(C(C)C)n[nH]2)cn1, the INHIBITION was 29.54%.
COC(=O)c1ccc2ccn(CC3CCCO3)c(=O)c2c1 (centres undefined) gave an INHIBITION of 52.21%.
With CC1CN(C(=O)Nc2cc(C(F)(F)F)c[nH]c2=O)CCO1 (centres undefined) the INHIBITION was 28.39%.
Cc1cn2nc(N3CCN(Cc4c(C)noc4C)CC3)sc2n1 showed an INHIBITION of -4.99%.
In the case of COc1ccc(-c2cc3nn(CC(N)=O)c(=O)n3c(C)n2)cc1, the INHIBITION is reported as 52.74%.
In the case of CC(NC(=O)NCCS(C)(=O)=O)c1ccc2c(c1)CCC(=O)N2 (centres undefined), the INHIBITION is reported as 60.13%.
Work on Cc1ccc(C(=O)N2CCCCC2c2[nH]ncc2S(C)(=O)=O)cn1 (centres undefined) yielded an INHIBITION of 19.75%.
COc1cnc(N2CCCC(c3ncc[nH]3)C2)nc1 (centres undefined) was tested, and the INHIBITION was 6.39%.
N#Cc1c(-c2ccccc2)csc1N gave an INHIBITION of 30.76%.
Molecule COc1ccnc(CN2CCC=C(C(C)NC(C)=O)C2)c1OC (centres undefined) has an INHIBITION of 21.97%.
Cc1ccc(CN2CC[C@H](c3nnc(COc4ccc(F)cc4)o3)C2)o1 gave an INHIBITION of 17.76%.
Work on O=C(CCN1CCOC1=O)Nc1cnn(-c2ccccc2Cl)c1 yielded an INHIBITION of 51.46%.
With c1ccc(N2CCCC3(COCCN(c4nccs4)C3)C2)nc1 (centres undefined) the INHIBITION was -29.98%.
With CCN(CC)CCNC(=O)C(C)OCC(F)(F)F (centres undefined) the INHIBITION was -55.73%.
Molecule COCCO[C@@H]1C[C@H]2CN(C(=O)c3cnccn3)CCN2C1 has an INHIBITION of -1.27%.
Work on Cc1cc(CN(C)C(=O)NCc2ccnc(SC(C)(C)C)c2)no1 yielded an INHIBITION of 14.69%.
With Cc1nc(C(=O)N2CCCCC2c2ccc(CN(C)C)cc2)c(C)o1 (centres undefined) the INHIBITION was 46.21%.
Cc1nn(C)c(N2CCOCC2)c1CNCc1ccnn1C was tested, and the INHIBITION was 8.06%.
Molecule Cc1ccc(C(=O)N(C)CC(=O)Nc2cccc(C)n2)cn1 has an INHIBITION of 23.76%.
CN1C(=O)CC(c2cnn(C)c2)C12CCN(C(=O)c1ccnnc1)CC2 (centres undefined) gave an INHIBITION of -26.73%.
For CN(CC(=O)NCC(F)(F)F)C(=O)c1ccc(C(=O)OC(C)(C)C)cc1, the INHIBITION was -16.4%.
In the case of COCc1cncc2c1CCN(Cc1cnn(C)c1)C2, the INHIBITION is reported as 53.98%.
Cc1ncsc1CCN(C)C(=O)CN1CCOC1=O showed an INHIBITION of 29.13%.
In the case of Cc1ccc(C(=O)NCCN2CCOCC2)cc1N(C)S(C)(=O)=O, the INHIBITION is reported as 70.2%.
With Nc1nc2nc(C3CCCN(C(=O)c4cnccn4)C3)ccc2s1 (centres undefined) the INHIBITION was 46.98%.
CCc1n[nH]c(C2CN(CCCS(C)(=O)=O)CCO2)n1 (centres undefined) showed an INHIBITION of 24.65%.
CS(=O)(=O)c1cccc(C(=O)NCc2nc3cc(F)ccc3[nH]2)c1 showed an INHIBITION of 30.57%.
CC(NCc1cnc(N2CCOCC2)nc1)c1ccc(Cl)s1 (centres undefined) showed an INHIBITION of -62.93%.
For CC(Cn1cncn1)NC(=O)Nc1ccc(COC2CCCC2)cc1 (centres undefined), the INHIBITION was 1.01%.
Molecule CCN1CC(C(=O)N(C)Cc2ccon2)CC1=O (centres undefined) has an INHIBITION of -26.32%.
COCCSCC(=O)NCc1ccc(N(C)C)cc1 showed an INHIBITION of 47.04%.
Molecule CN(C)S(=O)(=O)N1CC[C@]2(C[C@H](OCc3ccccn3)CO2)C1 has an INHIBITION of -51.66%.
In the case of CSCCCNC(=O)Nc1cccc(-c2nccn2C)c1, the INHIBITION is reported as 11.78%.
CC(C)c1noc(CCC(=O)NC2CCS(=O)(=O)C2)n1 (centres undefined) showed an INHIBITION of 17.19%.
With COc1c[nH]c(C(=O)N2CCN(c3cccc(Cl)c3)CC2)cc1=O the INHIBITION was 22.88%.
Work on CCN(C)S(=O)(=O)N1C[C@H]2CC[C@@H](C1)N(Cc1cscn1)C2=O yielded an INHIBITION of 48.21%.
COCc1cnc2n1CCN(C(=O)c1ccc3ccccc3n1)C2C (centres undefined) showed an INHIBITION of 53.08%.
CCc1ccccc1N1CC(c2nnc(N)s2)CC1=O (centres undefined) was tested, and the INHIBITION was 51.78%.
In the case of COCCNC(=O)[C@H]1C[C@@H]2CCN(CCc3ccccc3)C[C@H]2O1, the INHIBITION is reported as -56.44%.
With CCc1ncncc1C(=O)N1CCN(Cc2ccsc2)CC1 the INHIBITION was -45.83%.
CNC(=O)[C@@H]1C[C@H](N)CN1S(=O)(=O)c1cc(Cl)cc(Cl)c1O showed an INHIBITION of 92.61%.
Molecule Cc1cc(CN(C)C(C(=O)O)c2cccc(C(F)(F)F)c2)on1 (centres undefined) has an INHIBITION of -53%.
With Cc1cn(CC(=O)Nc2cc(C(C)(C)C)nn2C)cn1 the INHIBITION was 53.66%.
For CCCc1nn(C2CCCN(C(C)C)C2=O)c(=O)o1 (centres undefined), the INHIBITION was 58.69%.
Molecule CC(C(=O)NCc1ccc(N2CCN(C)CC2)nc1)n1cccn1 (centres undefined) has an INHIBITION of 23.16%.
Work on Cc1ccc(CN2CCC3(CC(C(=O)NC4CCC4)=NO3)C2)o1 (centres undefined) yielded an INHIBITION of -27.21%.
CC1c2ncc(Cn3cccn3)n2CCN1Cc1ccc(F)cc1 (centres undefined) gave an INHIBITION of 17.24%.
CCN(C)c1ncc2c(c1C(=O)O)CCN(C1CCOC1)C2 (centres undefined) was tested, and the INHIBITION was 54.13%.
For O=C([C@@H]1COC[C@H]2CN(c3ccncn3)C[C@H]21)N1CCCCO1, the INHIBITION was 40.64%.
With Cc1ccc(NC2CCN(C(=O)CCc3nccs3)CC2)nn1 the INHIBITION was 3.06%.
CN(Cc1c(F)cccc1Cl)C(=O)Nc1cnn(CC(N)=O)c1 was tested, and the INHIBITION was 11.07%.
Cc1cc(C2CCCN(S(=O)(=O)N(C)C)C2)ccn1 (centres undefined) was tested, and the INHIBITION was -5.34%.
COCCCN(C)C(=O)c1cccc(Nc2cnccn2)c1 showed an INHIBITION of -5.53%.
With CNC(=O)NCC(=O)N1CCCC1Cc1cccc(F)c1 (centres undefined) the INHIBITION was 41.21%.
For CCN(C(=O)CCn1cccn1)C1CC1, the INHIBITION was 72.05%.
CCC(C(=O)NC(C)(C)C)n1cccc(OC)c1=O (centres undefined) gave an INHIBITION of 56.16%.
Work on O=C(Cc1cnc(-c2c(Cl)cccc2Cl)s1)N1CCOCC1 yielded an INHIBITION of 56.75%.
With CCN1CCc2cc(-c3cncn3CC(=O)NC(C)(C)C)ccc21 the INHIBITION was 25.72%.
For O=C1CCC2(CCC(NCc3ccoc3)CC2)N1 (centres undefined), the INHIBITION was -29.46%.
CCc1nc(C2CCCN2C(=O)CCc2nc(C(C)(C)C)no2)no1 (centres undefined) gave an INHIBITION of 44.43%.
For CNc1ncc(-c2csc(NC(=O)C[C@H]3COCCN3)n2)cn1, the INHIBITION was 12.21%.
In the case of CS(=O)(=O)c1cn[nH]c1C1CCCN1C(=O)c1cccnc1 (centres undefined), the INHIBITION is reported as 10.3%.
With CCN(CC)S(=O)(=O)NCC(O)c1c(Cl)cccc1Cl (centres undefined) the INHIBITION was 51%.
With Clc1ccccc1C1(c2ccnc(-c3ccncc3)n2)CCNCC1 the INHIBITION was -14.84%.
COCCN1CCOCC12CCN(C(=O)c1ccoc1)CC2 showed an INHIBITION of 52.62%.
CCC1=NC(SCC(=O)c2ccccc2)c2cc(CC)sc2N1 (centres undefined) was tested, and the INHIBITION was 63.79%.
Molecule O=C(CC1CCC1)N1CCCC(CO)(CC2CC2)C1 (centres undefined) has an INHIBITION of -12.89%.
O=C(NCc1cccnc1)C1CN(c2cnc3ccccc3n2)CCN1 (centres undefined) gave an INHIBITION of -6.53%.
Cc1nnc(C2CCN(C(=O)c3ccsc3)CC2)s1 was tested, and the INHIBITION was 7.68%.
Molecule COc1ccc(Cl)cc1NCCC(=O)NCCNc1cnccn1 has an INHIBITION of -22.83%.
COc1ccccc1-c1cc(C(=O)Nc2nc[nH]n2)[nH]n1 gave an INHIBITION of 19.53%.
In the case of CC(=O)N1CCCC(c2ccc3sc(N)nc3n2)C1 (centres undefined), the INHIBITION is reported as 17.01%.
c1ccc(CN2CCC(Cc3noc(C4CC4)n3)CC2)cc1 showed an INHIBITION of 17.33%.
In the case of CCN(CC)CCn1c(NC(=O)c2scnc2C)nc2ccccc21, the INHIBITION is reported as -34.06%.
Molecule COc1ccccc1CCc1nc(CC2CCN(C)CC2)no1 has an INHIBITION of 34.46%.
CCCS(=O)(=O)NCC(O)c1c(Cl)cccc1Cl (centres undefined) showed an INHIBITION of -35.21%.
CCC(C(=O)NC(C)(C)C)n1ccc2ncccc2c1=O (centres undefined) was tested, and the INHIBITION was 8.09%.
Molecule CCc1ncncc1C(=O)N1CCCN(Cc2ccccc2C)CC1 has an INHIBITION of -23.42%.
With CN(C)C[C@]12COC[C@H]1CN(C(=O)Cc1ccc3c(c1)OCO3)C2 the INHIBITION was -2.21%.
Work on CN(C)CCN(Cc1ccsc1)C(=O)C1=NNC(=O)CC1 yielded an INHIBITION of 31.51%.
Work on CC1c2ncc(COc3cccnc3)n2CCN1C(=O)C1=CCCC1 (centres undefined) yielded an INHIBITION of -7.05%.
CC(c1cccc(-c2cn(Cc3ccoc3)nn2)c1)N(C)C (centres undefined) was tested, and the INHIBITION was 28.62%.
